GSTO1 inh – inhibitors of recombinant GSTO1, primary screen, counter-screen for RBBP9 inhibitor project, biochemical, fluorescence polarization; Glutathione S-transferase omega-1 (Homo sapiens), P78417; activity-based probe fluorescence polarization; inhibition, % at 5.96 µM; 1.1% of 300,000 active; AID 1974, 2009;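 active = inhibition above the campaign mean inhibition plus 3 SD, cut at about 35% in these data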;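 also: 0% = GSTO1-1 with DMSO and 100% = wells lacking GSTO1-1 enzyme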
LYPLA1 inh – LYPLA1 inhibitors, primary screen, counter-screen for PME1 inhibitor project, biochemical, fluorescence polarization, FP-Rh probe ABPP; Acyl-protein thioesterase 1 (Homo sapiens), O75608; recombinant LYPLA1; inhibition, % at 5.9 µM; 0.16% of 320,000 active; AID 2174, 2009;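 active = inhibition above the mean of all tested compounds plus 3 SD, set per campaign, cut at about 14% in these data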;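 also: inhibitors block serine hydrolase probe labeling of LYPLA1 so polarization falls; 0% = enzyme with DMSO and 100% = wells lacking LYPLA1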
PME-1 inh – PME-1 inhibitors via competitive probe labeling, primary screen, biochemical, fluorescence polarization, FP-Rh probe, HTS | 0.53% of 320,000 active | Protein phosphatase methylesterase 1 (Homo sapiens), Q9Y570 | recombinant PME-1 | AID 2130, 2009 | inhibition, % at 5.9 µM;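 active = inhibition above the campaign mean of all compounds plus 3 SD, cut at about 26% in these data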;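 also: competitive labeling of PME-1 active site by serine hydrolase directed probe; 0% = PME-1 with DMSO and 100% = wells lacking PME-1 enzyme; inhibitors block probe labeling so polarization falls and inhibition rises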
LYPLA2 counter – LYPLA2 inhibitors, primary screen, counter-screen for PME1 inhibitor project, biochemical, fluorescence polarization, FP-Rh probe ABPP | Acyl-protein thioesterase 2 (Homo sapiens), O95372 | inhibition, % at 5.9 µM | recombinant LYPLA2 | AID 2177, 2009 | 0.38% of 320,000 active;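 active = inhibition above the screen-wide mean plus 3 SD, limit set per campaign, cut at about 26% in these data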;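 also: 0% = LYPLA2 with DMSO and 100% = wells lacking LYPLA2 enzyme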
PAD4 inh – human PAD4 inhibitors, primary screen, biochemical, fluorescence polarization, 1536-well format; recombinant PAD4, RCA probe fluorescence polarization; inhibition, % at 6.36 µM; 0.41% of 330,000 active; AID 485272, 2010;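 active = percent inhibition above a cutoff equal to the mean of all tested compounds plus 3 SD, cut at about 15% in these data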;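 also: 0% = PAD4 with RCA probe and DMSO and 100% = probe without PAD4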
Target sequence (Q9UM07 whole entry, looked up): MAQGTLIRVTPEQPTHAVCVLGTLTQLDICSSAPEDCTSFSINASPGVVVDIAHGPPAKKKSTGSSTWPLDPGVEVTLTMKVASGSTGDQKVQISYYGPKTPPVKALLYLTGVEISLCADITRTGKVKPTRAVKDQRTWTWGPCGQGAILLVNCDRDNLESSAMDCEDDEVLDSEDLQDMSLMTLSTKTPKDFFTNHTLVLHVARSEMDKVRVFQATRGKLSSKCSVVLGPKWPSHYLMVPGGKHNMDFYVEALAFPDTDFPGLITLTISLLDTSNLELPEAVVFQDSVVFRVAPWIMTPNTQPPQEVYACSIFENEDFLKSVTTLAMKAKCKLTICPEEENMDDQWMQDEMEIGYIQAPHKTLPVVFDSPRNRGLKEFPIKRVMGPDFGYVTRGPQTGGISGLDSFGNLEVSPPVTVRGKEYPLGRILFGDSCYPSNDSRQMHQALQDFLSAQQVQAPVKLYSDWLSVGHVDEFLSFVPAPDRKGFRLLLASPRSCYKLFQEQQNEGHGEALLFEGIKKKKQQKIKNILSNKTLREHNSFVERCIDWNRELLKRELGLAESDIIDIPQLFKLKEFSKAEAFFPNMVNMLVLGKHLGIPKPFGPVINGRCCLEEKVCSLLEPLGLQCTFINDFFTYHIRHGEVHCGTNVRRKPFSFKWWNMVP
Fam108B inh – mouse Fam108B serine hydrolase inhibitors, primary screen, counter-screen for RBBP9 inhibitor project, biochemical, fluorescence polarization; inhibition, % at 9.51 µM; AID 1947, 2009; 0.33% of 300,000 active; recombinant Fam108B, FP-Rh probe fluorescence polarization;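 active = inhibition above the screen mean inhibition plus 3 SD, computed separately per campaign, cut at about 18% in these data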;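 also: inhibitors lower polarization as less probe binds the enzyme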
Numbers without * were called inactive; / = no result shown. Sampled rows, rich in hits. Any-hit rate of the full collection: about 1.7%.

SMILES | GSTO1 inh | LYPLA1 inh | PME-1 inh | LYPLA2 counter | PAD4 inh | Fam108B inh
Cc1cc(OC(=O)C(c2ccccc2)c2ccccc2)c([N+](=O)[O-])c(=O)[nH]1 | 0 | -1 | 2 | 5 | 1 | -2
Clc1ccc(-c2ccc(C=Nc3ccc(N4CCOCC4)cc3)o2)c(Cl)c1 | 26 | -1 | -7 | 3 | -3 | 0
O=c1[nH]c(C2CCCN(S(=O)(=O)c3ccccc3)C2)nc2c1nnn2Cc1ccccc1 (centres undefined) | 17 | 0 | 33* | -1 | -2 | 1
O=C(CSc1nc2nccnc2c(=O)n1Cc1cccs1)Nc1ccccc1 | 4 | -7 | -2 | 4 | -2 | -1
CC1=C([N+](=O)[O-])C(c2cccc(Br)c2)C2=C(N1)c1ccccc1C2=O (centres undefined) | -17 | -12 | 33* | 7 | -6 | 15
COc1ccccc1C(=O)COC(=O)/C(=C/c1ccccc1)NC(C)=O | 3 | 3 | 4 | 1 | -6 | -1
O=C(C1CCN(S(=O)(=O)c2cccc3cccnc23)CC1)N1CCn2c1nc1ccccc12 | 4 | 2 | 28* | -5 | -1 | 1
O=C(CCNS(=O)(=O)c1cccc2nonc12)N1CCN(c2cccc(Cl)c2)CC1 | 3 | 3 | 3 | 48* | -4 | 4
Cc1cc(C)c(N=C2SCC(=O)N2Cc2ccco2)c(C)c1 | -1 | 2 | -4 | -2 | 1 | 1
CCOc1ccc(CCNC(=O)CCNS(=O)(=O)c2ccc3c(c2)CCN3C(C)=O)cc1OCC | 7 | 4 | 2 | 2 | 4 | -4
O=C(N/N=C\c1ccc(COc2ccc([N+](=O)[O-])cc2)o1)c1cccc(Cl)c1 | -2 | -14 | 36* | -1 | 5 | 13
O=C(C1CCN(S(=O)(=O)c2ccccc2)CC1)N1CCN(c2ccccc2)CC1 | 5 | 1 | 21 | 10 | -2 | 5
O=[N+]([O-])c1cc(O)c2ncccc2c1 | 37* | -6 | -4 | -11 | -18 | 9
COc1ccc(-c2csc(NC(=O)c3ccccc3NS(=O)(=O)c3ccc(F)c(F)c3)n2)cc1 | -48 | 4 | 31* | 12 | -8 | 18
COc1ccc(/C=N/NC(=O)c2cc(C)n(-c3ccccc3)c2C)cc1OC | 8 | -6 | -4 | -2 | -4 | 4
Cc1cc(-n2c(C)cc(C(=O)CCl)c2C)no1 | 83* | 3 | -4 | -1 | 3 | -1
CCOC(=O)c1cccc(N2CC3CNC(=O)C2(C(=O)OC)N3C)c1 (centres undefined) | / | / | / | / | 3 | /
CCC(=O)c1ccc(OCC(=O)OCC(=O)c2c(N)n(C)c(=O)n(C)c2=O)cc1 | / | 0 | -7 | -2 | -3 | /
CCNC(=S)N=Nc1c(O)[nH]c2ccc([N+](=O)[O-])cc12 | 45* | -1 | 7 | 2 | -4 | 6
Cc1noc(NS(=O)(=O)c2ccc(NC(=O)c3cc(=O)c4ccccc4o3)cc2)c1C | 4 | 2 | -2 | 4 | -1 | 2
COC(=O)c1ccc(Sc2ccccc2NS(=O)(=O)c2ccc(C)cc2)nc1 | 0 | 7 | 29* | 6 | -8 | -3
O=C(COC(=O)C1CC(=O)N(C2CCCCC2)C1)c1ccc(F)cc1 (centres undefined) | -6 | 0 | 3 | -1 | 1 | 0
Cn1cnnc1SCc1ccc(C(=O)N=Nc2c(O)n(Cc3ccc(Cl)cc3)c3ccccc23)cc1 | -3 | 4 | 4 | 26* | -7 | -1
COc1ccc(S(=O)(=O)N2CCCCCC2)cc1C(=O)NCCOc1ccc(C)cc1 | -5 | -1 | 28* | 4 | -2 | -2
O=C1CCCN1CCCNc1nc2c(S(=O)(=O)c3ccc(Br)cc3)nnn2c2ccccc12 | -11 | -1 | 5 | 4 | -4 | -2
SMILES | GSTO1 inh | LYPLA1 inh | PME-1 inh | LYPLA2 counter | PAD4 inh | Fam108B inh
O=[N+]([O-])c1cc(/C=N/n2c(-c3cccnc3)n[nH]c2=S)ccc1Cl | 51* | 2 | 3 | 1 | 7 | 9
Cc1ccccc1-c1nn[nH]n1 | 4 | 4 | 1 | 4 | -5 | -5
CCC1(C)Cc2c(sc3nnn(CC(=O)Nc4ccccc4C)c(=O)c23)CO1 (centres undefined) | 4 | 2 | 3 | 26 | 0 | -4
COc1cc(-n2nc(C)c3c2OC(N)=C(C#N)C3c2ccccc2)c(Cl)c(Br)c1O (centres undefined) | 21 | 4 | 7 | 5 | 26* | 2
O=C(O)C1CCCN(S(=O)(=O)c2ccc(Br)cc2)C1 (centres undefined) | 4 | -3 | -3 | -9 | -5 | -7
Oc1ccccc1N=Nc1nc(-c2ccccc2)c(-c2ccccc2)[nH]1 | -12 | -12 | 35* | -3 | -6 | 17
COc1ccccc1-c1nnc(Nc2nc3c(OC)cccc3s2)o1 | -11 | 1 | 31* | -2 | -5 | 8
O=C(CC(=O)c1ccccc1)Nc1cccnc1 | -2 | 0 | -5 | -3 | 1 | 1
COc1ccc(/C(C)=N/OC/C(O)=C(\C#N)c2nc3ccccc3[nH]2)c(OC)c1 | 37* | -1 | -1 | 4 | 3 | 3
Cn1c(=O)oc2cc(S(=O)(=O)NCCc3ccccc3)ccc21 | 35* | 3 | 1 | 8 | 4 | 3
CC(=O)c1c(C)cc(C)c(CSc2nnc(-c3ccco3)o2)c1C | 35* | -1 | 0 | 3 | 3 | 0
COc1ccc(C(=O)CSc2nnc(-c3cc(C)on3)o2)cc1 | 36* | -3 | -4 | 3 | -5 | -1
O=C(N1CCOCC1)n1cnc2ccccc21 | 5 | -1 | 3 | 2 | 1 | -2
COc1ccc(CCN(C(=O)c2cccc(F)c2)C2CC(=O)N(c3ccc(OC)cc3)C2=O)cc1 (centres undefined) | 6 | -1 | 2 | -1 | -3 | -2
Cc1cc2ccccc2c(=O)[nH]1 | -3 | 0 | -2 | 0 | -5 | -2
O=C(NNC(=O)C1CCCO1)c1ccc(Cl)cc1 (centres undefined) | -6 | -2 | -2 | 2 | -2 | 0
O=C(CN1C(=O)NC2(CCCC2)C1=O)OCc1ccc(Cl)cc1Cl | -12 | 1 | 2 | 3 | -1 | 0
COCCCNC(=O)c1ccc2c3c(onc13)-c1ccccc1C2=O | 44* | -4 | -10 | -8 | -16 | 1
CCOC(=O)c1ccc(NC(=O)Nc2ccc3c4c(cccc24)C(=O)N3CC)cc1 | 0 | -6 | 28* | -7 | -7 | -4

Assay outcomes deposited in PubChem BioAssay by The Scripps Research Institute Molecular Screening Center.
